A selection: hits, their analogues and other compounds. The true share with any hit is near 3.5%.
FBW7 activator: activators of human E3 ligase FBW7. normalized activity (activation), % at 26.1 µM. AlphaScreen FBW7–phospho-cyclin E peptide binding, activator screen. Q969H0. actives 0.13% (n = 650,000); in the data active means normalized activity above about 1.9%;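 further: purified mutant Fbw7 with reduced substrate affinity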
Target sequence (Q969H0 whole entry, looked up): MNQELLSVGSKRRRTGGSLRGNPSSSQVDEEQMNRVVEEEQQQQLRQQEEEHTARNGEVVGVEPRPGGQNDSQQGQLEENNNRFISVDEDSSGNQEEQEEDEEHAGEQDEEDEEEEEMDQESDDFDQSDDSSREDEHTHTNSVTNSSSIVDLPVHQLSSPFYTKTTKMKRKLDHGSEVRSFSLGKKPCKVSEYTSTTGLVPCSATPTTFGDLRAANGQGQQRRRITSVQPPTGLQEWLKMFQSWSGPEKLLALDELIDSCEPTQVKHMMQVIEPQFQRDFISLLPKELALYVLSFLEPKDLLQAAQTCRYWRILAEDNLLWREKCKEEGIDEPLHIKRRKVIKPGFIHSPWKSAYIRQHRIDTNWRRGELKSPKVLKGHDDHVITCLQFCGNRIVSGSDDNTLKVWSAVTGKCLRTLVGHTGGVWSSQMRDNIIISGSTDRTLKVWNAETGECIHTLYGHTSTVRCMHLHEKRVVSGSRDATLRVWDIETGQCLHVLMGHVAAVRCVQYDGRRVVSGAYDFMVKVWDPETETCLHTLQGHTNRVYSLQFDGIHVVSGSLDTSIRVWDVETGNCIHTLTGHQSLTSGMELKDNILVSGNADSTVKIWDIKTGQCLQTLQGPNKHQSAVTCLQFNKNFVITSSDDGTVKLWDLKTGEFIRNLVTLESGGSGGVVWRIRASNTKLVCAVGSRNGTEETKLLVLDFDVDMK
MITF primary: human MITF inhibition, primary screen | O75030 | AlphaScreen MITF homodimerization, bead proximity signal | inhibition, % at 2.6 µM | actives 0.91% (n = 650,000) | AID 1259374; in the data active means inhibition above about 50%
TEAD-YAP inh: TEAD-YAP interaction inhibition | HEK-TIYL cells, TEAD-Gal4/YAP UAS-luciferase luminescence | AID 1259422 | inhibition, % at 9.12 µM | actives 1.4% (n = 640,000); in the data active means inhibition above about 32%
GPR151 activ: activates the human receptor GPR151; Q8TDV0; PathHunter beta-arrestin GPR151 cells, luminescence; activation, % at 11.2 µM; actives 1% (n = 650,000); AID 1508602; in the data active means activation above about 4.9%
Hits are given with their value; – = inactive.

SMILES | FBW7 activator | MITF primary | TEAD-YAP inh | GPR151 activ
CC(C)n1cnc2c(NCc3cccnc3)nc(N3CCCC3CO)nc21 (stereo not given) | – | – | 33.2 | –
COCCNC(=O)c1ccc2cncc(-c3cc4ccccc4o3)c2n1 | – | – | 60.5 | –
CC(=O)NC1=NN(C(C)=O)C(C)(c2ccc(OC(C)=O)cc2)S1 (stereo not given) | – | – | 66 | –
Fc1cc(-c2nc(Nc3ccc(N4CCOCC4)cc3)ncc2F)cc(N2CCOCC2)c1 | – | – | – | –
Cc1cc(CSC(=N)N)c(O)c(C(C)(C)C)n1 | – | – | – | –
CC[C@H]1CN2CCc3cc(OC)c(OC)cc3C2C[C@@H]1CC1NCCc2cc(OC)c(OC)cc21 (stereo not given in full) | – | – | 95 | –
O=C(NCCO)c1cccc(-c2cnc3c(Nc4cccc(C(F)(F)F)c4)nccn23)c1 | – | – | – | –
Cc1c(C(C)NC(=O)c2cc(COc3cccc4cnccc34)on2)cnn1C (stereo not given) | – | – | 43 | –
O=c1c(C=NCC2CCNCC2)c(-c2ccccc2)[nH]n1-c1ccc([N+](=O)[O-])cc1 | – | – | – | –
CCOC(=O)c1cc2cnccc2nc1C | – | – | – | –
CCC(=O)NC(c1cccs1)c1ccc2cccnc2c1O (stereo not given) | – | – | 77 | –
Cc1oc2c(c1C(=O)N1CCCC1)C(=O)c1ccccc1C2=O | – | – | 54.4 | –
Cc1cc(/C=C(/C#N)c2nc3ccccc3[nH]2)c(C)n1-c1cccnc1 | – | – | 59 | –
Cc1nc(NCCCO)c2c(-c3cccs3)csc2n1 | – | – | 32 | –
CCc1ccc(Nc2ncc(C(=O)OC)c3ccccc23)cc1 | 4.0 | – | – | –
CCOC(=O)c1ccccc1NC(=O)c1ccc(N2CCCCS2(=O)=O)cc1 | – | – | – | –
COc1ccc(C2NC(=S)NC(C)=C2C(=O)c2ccccc2)cc1 (stereo not given) | – | – | 57 | –
CCOC(=O)N1CCN(S(=O)(=O)c2ccc(C(=O)Nc3sc4c(c3C(N)=O)CC(C)(C)NC4(C)C)cc2)CC1 | – | – | – | –
COc1ccc(OC)c(CN2CCC(C(N)=O)CC2)c1 | – | – | – | –
COc1ccc(C(=O)Nc2nc3c(cc4c5c(cccc53)CC4)s2)cc1OC | 2.0 | – | – | –
O=C(N/N=C\c1ccccc1O)c1cnccn1 | – | 59.4 | – | –
O=C(Nc1cccc(Br)c1)c1cc(S(=O)(=O)N2CCCC2)ccc1Cl | – | – | 35.2 | –
CC1CCN(S(=O)(=O)c2ccc(NC(=O)CCn3c(=O)oc4ccccc43)cc2)CC1 | – | – | – | –
CCOC(=O)C1=C(c2ccccc2)N=c2s/c(=C\c3ccc(-c4ccc(C(=O)O)cc4)o3)c(=O)n2C1c1ccc(C(C)C)cc1 (stereo not given) | – | – | – | –
CC1=CC(C)C(COC(=O)CN2CCOCC2)C(C)C1 (stereo not given) | – | – | – | –
SMILES | FBW7 activator | MITF primary | TEAD-YAP inh | GPR151 activ
Cc1ccc(NC(=O)CC2CCCCN2S(=O)(=O)c2cccs2)c(C)c1 (stereo not given) | – | – | – | –
CC(=O)N1CCN(CC(=O)NC(c2ccccc2)c2ccccc2)CC1 | 6.2 | – | – | –
O=C(N/N=C/c1ccccc1O)c1ccccc1O | – | – | 37.2 | –
O=C(NCCOc1ccccc1)c1ccc2ccccc2n1 | – | – | 52.7 | –
CS(=O)(=O)c1ccc(-c2ccc3c(c2)CC(CNC(=O)/C=C/c2cccnc2)O3)cc1 (stereo not given) | – | – | 39 | –
COC(=O)c1ccc(Nc2cc(C)nc3c(C)cc(C)cc23)cc1 | – | – | 49 | –
O=C(NC1CC1)c1csc(Nc2cccnc2)n1 | – | – | – | –
COC(=O)c1ccc(/C=C(\C(=O)C(=O)O)c2ccc3ccccc3n2)cc1 | – | – | 60.0 | –
Cc1c(C(=O)Nc2ccc3c(c2)OCO3)oc2ccc3c(c12)C(=O)CC(C)(C)O3 | – | – | 42 | –
OC(COCc1ccc(Cl)cc1)CN1CCCC1 (stereo not given) | – | – | – | –
CC(=O)c1ccc(NC(=O)CCc2nnc3ccc(N4CCOCC4)nn23)cc1 | – | – | – | –
CCOc1ccc(S(=O)(=O)N(C(=O)c2ccncc2)c2ccc3oc(C)c(C(=O)OC)c3c2)cc1 | – | – | 64 | –
COc1ccc(CC(=O)Nc2cc3cc(-c4cn[nH]c4)ccc3cn2)cc1 | – | – | 96 | –
Nc1ccc(-c2cnc3c(Nc4ccc5[nH]ccc5c4)nccn23)cc1 | – | – | 68.9 | –
CCCC(=O)NC(c1cccs1)c1ccc2cccnc2c1O (stereo not given) | – | – | 86 | –
c1ccc2c(c1)nc(NCc1ccncc1)c1nc3ccccc3n12 | – | – | – | –
COc1nccnc1NS(=O)(=O)c1ccc(NC(=S)NC(=O)c2ccnn2C)cc1 | – | – | – | –
CCSc1nnc(C2CCN(CC(=O)Nc3cccc4ccccc34)CC2)n1C | 2.8 | – | – | –
CN(C)CCn1c2ccccc2c2cnc(N)c(C#N)c21 | – | – | 93 | –
CC(=O)NC(c1ccc(Br)cc1)c1ccc2cccnc2c1O (stereo not given) | – | – | 83 | –
COC(=O)c1ccc2c(=O)n(Cc3ccc(C(=O)NC4CCCC4)cc3)c(=S)[nH]c2c1 | – | – | – | –
CCOCCn1c2c(c3ccccc31)=NC1C=CC=CC1N=2 (stereo not given) | 2.7 | – | – | –
COC(=O)C(C)Oc1ccc2c(C)c(Cc3ccccc3)c(=O)oc2c1 (stereo not given) | – | – | – | –
COc1ccc(CN2Cc3ccccc3C2)cc1 | – | – | – | –
CC(=O)CCN1C(=O)C(=O)c2cc(Br)ccc21 | – | – | – | –
SMILES | FBW7 activator | MITF primary | TEAD-YAP inh | GPR151 activ
CCC(=O)Nc1ccc(C2=Nn3c(COc4ccc(OC)cc4)nnc3SC2)cc1 | – | – | 48 | –
N#Cc1ccc(CSC2=Nc3ccccc3C3CC=NN23)cc1 (stereo not given) | – | – | – | –
CN(C)CCN(Cc1ccccc1)Cc1ccc(O)cc1 | – | – | – | –
c1nc(NCC2CCCCC2)c2ccsc2n1 | – | – | 36.2 | –
CCCCC(=O)N(CCn1cccn1)c1nc2c(F)cccc2s1 | – | – | – | –
Nc1oncc1-c1ccc(NC(=O)C2COc3ccccc3C2)cc1 (stereo not given) | – | – | – | –
Cn1nc(CC(=O)Nc2ccc(Oc3ccccc3)cc2)c2ccccc2c1=O | – | – | 40 | –
Fc1ccccc1-c1cccc2ccc(N3CCN(c4ncccn4)CC3)nc12 | – | – | – | –
Fc1ccccc1-c1cnn2c(NCc3ccccn3)ccnc12 | 2.2 | – | – | –
C#CCOc1cc(Br)c(/C=C2/NC(=O)NC2=O)cc1OCC | – | – | 32 | –
CCOC(=O)c1ccc(Nc2c(N)c(=O)oc3ccccc23)cc1 | – | – | 52 | –
CCN(CC)C(C)(C)C#Cc1ccccc1 | – | – | – | –
CCOc1cc(C(=O)NCC2(c3ccc(F)cc3)CC2)cc(OCC)c1OCC | – | – | – | –
CCN(CC)C(=O)COc1cc(C)ccc1C(C)C | – | – | – | –
O=C1Cc2ccccc2C2(CCN(Cc3ccc(C(=O)c4ccccc4)cc3)CC2)N1 | – | – | 36 | –
OC(CNC1CCCCC1)Cn1c(C(F)(F)F)nc2ccccc21 (stereo not given) | – | – | – | –
CCc1ccc(-c2nnc3ccc4ccccc4n23)cc1 | – | – | – | –
Cc1ccc2nc(NC(=O)CSCC(=O)O)sc2c1 | – | – | 60 | –

Screening results (PubChem)
